# Assay results from the supplement of paper PMC10849652.
# Targets with a hit are over-represented here; the source holds about 8,800 in all. About 0.5% of all pairs of compound and target were hits. Values without a mark were called inactive.
# What was measured:
# Experiment in all cases: log2 fold change, soluble protein after heating vs DMSO (PISA); higher = thermal stabilisation; K562 lysate, 10 uM; active = over 0.2 and 3.5 SD of the protein, either way, in both replicates (recomputed)
# lapatinib = compound: CS(=O)(=O)CCNCc1ccc(-c2ccc3ncnc(Nc4ccc(OCc5cccc(F)c5)c(Cl)c4)c3c2)o1 [lapatinib]
# Summary of the method: (§1)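 Following dounce homogenisation of K562 pellets in PBS pH 7.4 with 1 mM MgCl2, crude extract at 1 mg/mL protein was incubated for 30 min with 10 μM compound. Aliquots were then heated for 3 min over 48°C-58°C and pooled, NP-40 was added to 0.5% at 4°C, and soluble protein was recovered as the supernatant at 21,000xg for 90 min. Channel-sum-equalised TMTpro 16plex LC-MS/MS quantified this protein. Each value, from duplicates, is a log-two fold change in thermal stability relative to solvent controls.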
# pictilisib = compound: CS(=O)(=O)N1CCN(Cc2cc3nc(-c4cccc5[nH]ncc45)nc(N4CCOCC4)c3s2)CC1 [pictilisib]
# Summary of the method: as §1
# crizotinib = compound: C[C@@H](Oc1cc(-c2cnn(C3CCNCC3)c2)cnc1N)c1c(Cl)ccc(F)c1Cl [crizotinib]
# Summary of the method: as §1
# [1] = compound: C[C@H](C1=CC=C(C=C1)C(=O)NC2=C3C=CNC3=NC=C2)N
# Summary of the method: as §1
# duvelisib = compound: C[C@H](Nc1ncnc2nc[nH]c12)c1cc2cccc(Cl)c2c(=O)n1-c1ccccc1 [duvelisib]
# Summary of the method: as §1
# gandotinib = compound: Cc1cc(Nc2cc(CN3CCOCC3)c3nc(C)c(Cc4ccc(Cl)cc4F)n3n2)n[nH]1 [gandotinib]
# Summary of the method: as §1
# tozasertib = compound: Cc1cc(Nc2cc(N3CCN(C)CC3)nc(Sc3ccc(NC(=O)C4CC4)cc3)n2)n[nH]1 [tozasertib]
# Summary of the method: as §1
# doramapimod = compound: Cc1ccc(-n2nc(C(C)(C)C)cc2NC(=O)Nc2ccc(OCCN3CCOCC3)c3ccccc23)cc1 [doramapimod]
# Summary of the method: as §1
# bafetinib = compound: Cc1ccc(NC(=O)c2ccc(CN3CC[C@H](N(C)C)C3)c(C(F)(F)F)c2)cc1Nc1nccc(-c2cncnc2)n1 [bafetinib]
# Summary of the method: as §1
# [2] = compound: Cc1cccc(CC(=O)N2CCc3c2ccc(-c2cn(C)c4ncnc(N)c24)c3F)n1
# Summary of the method: as §1
# Chain of UniProt Q14203 (Q14203 whole entry, looked up): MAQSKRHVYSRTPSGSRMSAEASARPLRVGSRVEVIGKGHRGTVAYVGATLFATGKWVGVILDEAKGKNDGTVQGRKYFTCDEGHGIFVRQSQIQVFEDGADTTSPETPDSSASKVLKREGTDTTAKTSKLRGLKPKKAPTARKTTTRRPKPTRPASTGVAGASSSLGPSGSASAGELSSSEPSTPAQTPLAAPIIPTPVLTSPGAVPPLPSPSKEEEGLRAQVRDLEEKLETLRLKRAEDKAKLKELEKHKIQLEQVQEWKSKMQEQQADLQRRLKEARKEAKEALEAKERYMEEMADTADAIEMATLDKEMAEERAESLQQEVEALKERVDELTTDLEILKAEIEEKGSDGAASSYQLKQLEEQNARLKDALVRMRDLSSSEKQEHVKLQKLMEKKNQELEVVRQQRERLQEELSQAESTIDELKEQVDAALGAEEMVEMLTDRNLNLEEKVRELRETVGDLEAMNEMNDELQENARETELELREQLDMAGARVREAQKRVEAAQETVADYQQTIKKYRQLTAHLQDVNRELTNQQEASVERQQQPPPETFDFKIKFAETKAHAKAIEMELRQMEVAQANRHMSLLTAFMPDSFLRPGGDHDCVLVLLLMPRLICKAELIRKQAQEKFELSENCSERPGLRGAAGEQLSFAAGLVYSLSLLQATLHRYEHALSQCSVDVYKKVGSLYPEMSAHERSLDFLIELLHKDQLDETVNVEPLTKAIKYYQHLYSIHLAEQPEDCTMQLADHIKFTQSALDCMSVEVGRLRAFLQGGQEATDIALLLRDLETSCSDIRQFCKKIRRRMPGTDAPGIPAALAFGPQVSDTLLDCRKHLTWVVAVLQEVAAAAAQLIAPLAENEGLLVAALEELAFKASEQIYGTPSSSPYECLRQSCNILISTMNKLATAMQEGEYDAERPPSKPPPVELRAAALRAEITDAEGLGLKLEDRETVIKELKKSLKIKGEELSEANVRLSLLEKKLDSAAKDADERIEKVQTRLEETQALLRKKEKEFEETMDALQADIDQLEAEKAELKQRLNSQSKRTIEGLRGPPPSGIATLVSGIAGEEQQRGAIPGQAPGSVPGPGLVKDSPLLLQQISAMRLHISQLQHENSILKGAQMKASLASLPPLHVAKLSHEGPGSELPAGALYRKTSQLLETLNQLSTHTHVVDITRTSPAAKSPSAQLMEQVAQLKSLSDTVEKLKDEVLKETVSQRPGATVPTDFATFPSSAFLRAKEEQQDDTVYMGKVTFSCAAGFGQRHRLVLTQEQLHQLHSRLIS
# Chain of UniProt P68400 (P68400 whole entry, looked up): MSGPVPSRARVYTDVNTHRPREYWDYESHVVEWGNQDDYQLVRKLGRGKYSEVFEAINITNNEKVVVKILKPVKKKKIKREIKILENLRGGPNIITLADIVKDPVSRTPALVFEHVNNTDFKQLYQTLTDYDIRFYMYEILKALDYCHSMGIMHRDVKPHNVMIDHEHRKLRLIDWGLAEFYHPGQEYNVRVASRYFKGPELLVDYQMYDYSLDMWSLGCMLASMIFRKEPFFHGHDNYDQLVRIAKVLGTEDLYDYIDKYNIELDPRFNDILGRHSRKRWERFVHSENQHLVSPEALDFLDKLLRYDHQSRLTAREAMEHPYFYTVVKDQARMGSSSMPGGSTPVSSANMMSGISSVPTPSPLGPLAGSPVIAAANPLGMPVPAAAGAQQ
# Chain of UniProt O75534 (O75534 whole entry, looked up): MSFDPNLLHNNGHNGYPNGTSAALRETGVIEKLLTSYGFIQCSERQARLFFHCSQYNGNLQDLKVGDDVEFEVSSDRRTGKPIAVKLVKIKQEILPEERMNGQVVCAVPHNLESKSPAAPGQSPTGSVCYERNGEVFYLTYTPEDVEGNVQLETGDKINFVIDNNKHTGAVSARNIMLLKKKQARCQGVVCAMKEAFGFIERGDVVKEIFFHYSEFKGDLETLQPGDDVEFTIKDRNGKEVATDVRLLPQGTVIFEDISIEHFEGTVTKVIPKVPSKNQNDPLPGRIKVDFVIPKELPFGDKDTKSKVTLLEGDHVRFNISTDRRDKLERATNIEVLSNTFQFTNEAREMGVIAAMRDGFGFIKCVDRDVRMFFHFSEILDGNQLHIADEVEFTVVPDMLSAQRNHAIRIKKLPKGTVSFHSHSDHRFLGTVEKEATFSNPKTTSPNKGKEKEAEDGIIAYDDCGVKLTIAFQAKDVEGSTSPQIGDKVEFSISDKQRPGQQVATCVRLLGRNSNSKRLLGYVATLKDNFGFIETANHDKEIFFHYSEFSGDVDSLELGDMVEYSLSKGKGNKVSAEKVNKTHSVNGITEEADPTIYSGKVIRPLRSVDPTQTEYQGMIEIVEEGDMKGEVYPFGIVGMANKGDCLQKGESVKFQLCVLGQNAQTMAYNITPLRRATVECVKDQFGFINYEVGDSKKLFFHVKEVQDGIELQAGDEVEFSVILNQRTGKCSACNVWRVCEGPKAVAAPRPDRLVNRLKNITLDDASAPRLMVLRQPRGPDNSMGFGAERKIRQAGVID
# Chain of UniProt Q5EBM0 (Q5EBM0 whole entry, looked up): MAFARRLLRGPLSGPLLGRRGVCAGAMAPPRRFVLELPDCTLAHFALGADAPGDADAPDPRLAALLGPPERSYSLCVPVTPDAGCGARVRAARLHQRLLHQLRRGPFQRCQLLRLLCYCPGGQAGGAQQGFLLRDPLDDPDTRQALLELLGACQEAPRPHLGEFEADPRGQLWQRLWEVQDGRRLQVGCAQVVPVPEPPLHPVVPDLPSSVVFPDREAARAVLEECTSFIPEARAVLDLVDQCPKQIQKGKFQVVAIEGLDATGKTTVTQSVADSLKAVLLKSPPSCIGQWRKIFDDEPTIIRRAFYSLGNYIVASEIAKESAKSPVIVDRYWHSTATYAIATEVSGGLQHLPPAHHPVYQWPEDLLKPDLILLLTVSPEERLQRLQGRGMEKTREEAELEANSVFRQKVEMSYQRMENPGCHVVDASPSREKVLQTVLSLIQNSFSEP
# Chain of UniProt P41240 (P41240 whole entry, looked up): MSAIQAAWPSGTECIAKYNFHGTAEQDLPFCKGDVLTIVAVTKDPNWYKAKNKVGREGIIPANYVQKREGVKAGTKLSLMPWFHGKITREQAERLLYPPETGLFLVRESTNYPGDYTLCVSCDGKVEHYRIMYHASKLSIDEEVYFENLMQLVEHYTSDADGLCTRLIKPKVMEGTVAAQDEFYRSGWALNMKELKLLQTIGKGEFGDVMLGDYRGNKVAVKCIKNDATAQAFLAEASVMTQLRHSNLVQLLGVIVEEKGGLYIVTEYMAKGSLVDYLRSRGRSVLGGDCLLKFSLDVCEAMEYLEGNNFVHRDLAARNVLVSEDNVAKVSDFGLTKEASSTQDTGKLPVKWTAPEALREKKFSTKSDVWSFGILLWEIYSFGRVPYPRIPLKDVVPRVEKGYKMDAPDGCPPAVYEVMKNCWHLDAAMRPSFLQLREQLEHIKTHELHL
# Chain of UniProt P31146 (P31146 whole entry, looked up): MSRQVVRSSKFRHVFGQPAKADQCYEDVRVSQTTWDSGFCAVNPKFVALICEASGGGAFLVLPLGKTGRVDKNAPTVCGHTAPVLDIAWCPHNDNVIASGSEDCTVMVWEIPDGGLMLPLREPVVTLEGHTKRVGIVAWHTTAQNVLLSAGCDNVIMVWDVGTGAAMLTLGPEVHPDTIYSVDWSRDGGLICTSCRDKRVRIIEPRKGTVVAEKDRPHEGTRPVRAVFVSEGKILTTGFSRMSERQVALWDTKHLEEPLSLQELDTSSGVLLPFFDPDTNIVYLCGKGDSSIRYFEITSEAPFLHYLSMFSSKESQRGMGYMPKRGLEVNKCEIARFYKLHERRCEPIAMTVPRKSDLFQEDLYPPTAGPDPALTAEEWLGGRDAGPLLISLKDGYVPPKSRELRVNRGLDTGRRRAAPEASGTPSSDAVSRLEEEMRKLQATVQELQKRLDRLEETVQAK
# Chain of UniProt Q8NI60 (Q8NI60 whole entry, looked up): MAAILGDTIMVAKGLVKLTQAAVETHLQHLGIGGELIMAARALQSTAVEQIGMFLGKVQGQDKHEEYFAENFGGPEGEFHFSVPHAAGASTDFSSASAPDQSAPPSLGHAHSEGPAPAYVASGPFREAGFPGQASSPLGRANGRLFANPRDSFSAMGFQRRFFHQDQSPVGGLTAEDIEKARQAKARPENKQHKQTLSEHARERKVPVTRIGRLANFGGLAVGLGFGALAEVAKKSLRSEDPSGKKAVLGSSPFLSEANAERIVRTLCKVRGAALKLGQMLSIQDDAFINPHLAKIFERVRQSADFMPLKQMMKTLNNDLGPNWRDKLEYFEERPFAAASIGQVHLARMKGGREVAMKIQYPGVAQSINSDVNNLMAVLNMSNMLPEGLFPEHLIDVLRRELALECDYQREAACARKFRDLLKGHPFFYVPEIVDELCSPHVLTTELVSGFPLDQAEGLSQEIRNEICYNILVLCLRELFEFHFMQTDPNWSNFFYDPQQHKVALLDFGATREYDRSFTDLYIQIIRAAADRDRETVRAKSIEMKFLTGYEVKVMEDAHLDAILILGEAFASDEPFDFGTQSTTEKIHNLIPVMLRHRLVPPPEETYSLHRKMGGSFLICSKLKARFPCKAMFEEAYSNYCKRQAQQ
# Chain of UniProt Q5RI15 (Q5RI15 whole entry, looked up): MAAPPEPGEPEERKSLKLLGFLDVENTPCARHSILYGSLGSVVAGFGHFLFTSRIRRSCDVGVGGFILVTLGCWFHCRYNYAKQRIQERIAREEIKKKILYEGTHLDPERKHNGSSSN
# Chain of UniProt O76075 (O76075 whole entry, looked up): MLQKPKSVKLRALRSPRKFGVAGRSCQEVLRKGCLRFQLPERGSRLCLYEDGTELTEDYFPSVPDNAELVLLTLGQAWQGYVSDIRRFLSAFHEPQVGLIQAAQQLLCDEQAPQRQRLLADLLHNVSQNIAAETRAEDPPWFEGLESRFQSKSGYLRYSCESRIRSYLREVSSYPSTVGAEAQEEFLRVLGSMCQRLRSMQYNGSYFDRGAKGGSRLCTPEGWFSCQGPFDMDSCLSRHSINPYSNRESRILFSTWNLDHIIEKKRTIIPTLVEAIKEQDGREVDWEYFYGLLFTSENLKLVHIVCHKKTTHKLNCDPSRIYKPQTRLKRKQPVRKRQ
Target,log2 fold change (lapatinib),log2 fold change (pictilisib),log2 fold change (crizotinib),log2 fold change [1],log2 fold change (duvelisib),log2 fold change (gandotinib),log2 fold change (tozasertib),log2 fold change (doramapimod),log2 fold change (bafetinib),log2 fold change [2]
COQ8A (UniProt Q8NI60),0.004,0.025,0.106,-0.078,-0.095,0.126,0.023,-0.059,0.041,-0.042
CTNNBL1 (UniProt Q8WYA6),0,-0.011,-0.032,0.015,0,-0.058,0.033,0.058,-0.103,0.043
DDX39A (UniProt O00148),-0.004,0.021,0.006,-0.022,0.004,-0.104,-0.008,-0.046,-0.004,0.093
CIP2A (UniProt Q8TCG1),-0.02,-0.045,-0.101,-0.049,0.012,-0.218,0,0.005,-0.047,0.103
CSNK2A2 (UniProt P19784),-0.116,0.057,-0.071,0.099,-0.02,-0.1,-0.035,-0.015,0.009,-0.041
DDX54 isoform 2 (UniProt Q8TDD1),-0.03,0.075,-0.057,-0.025,0.025,0.01,0.035,0.019,0.11,0.101
CKAP2 (UniProt Q8WWK9),-0.004,-0.02,-0.027,0.064,0.016,0.016,0.034,-0.001,0.019,-0.009
DCUN1D4 isoform 3 (UniProt Q92564),0.072,0.046,-0.02,0.001,0.02,-0.104,-0.009,0.004,-0.003,-0.039
DGCR8 (UniProt Q8WYQ5),-0.023,-0.048,0.039,-0.056,-0.014,-0.032,-0.012,0.04,-0.009,0.044
CMPK2 (UniProt Q5EBM0),0.065,0,0.007,-0.074,0.043,0.008,0.018,-0.01,-0.061,0.056
CSNK2A1 (UniProt P68400),-0.038,0.016,0.007,-0.021,-0.002,-0.007,-0.006,-0.003,0.027,-0.018
CNOT4 isoform 9 (UniProt O95628),-0.006,-0.014,0.077,-1.01 (active),-0.009,0.298,0.04,-0.184,-0.031,0.271
CHML (UniProt P26374),-0.006,-0.003,0.022,-0.012,0.006,0.013,-0.004,-0.025,0.094,0.004
DNAJC5 (UniProt Q9H3Z4),-0.021,0.075,0.007,-0.377 (active),-0.041,0.161,-0.054,0.023,-0.144,0.334 (active)
CUX1 isoform 3 (UniProt P39880),-0.01,-0.045,0.004,0.076,0.007,-0.116,0.032,-0.025,-0.012,0.007
DOCK7 (UniProt Q96N67),-0.003,-0.016,-0.022,-0.107,-0.004,-0.103,0.047,0.012,-0.032,0.102
DLD (UniProt P09622),-0.003,0.009,-0.001,-0.067,-0.012,0.047,-0.016,-0.001,0.005,0.012
CSDE1 isoform 4 (UniProt O75534),0.001,-0.004,-0.006,0.041,-0.015,-0.095,0.003,0.005,-0.021,-0.017
CYP24A1 (UniProt Q07973),-0.099,0.015,-0.289,-0.462 (active),0.077,0.235,-0.02,0.006,-0.209,0.325
DCTN1 (UniProt Q14203),-0.005,-0.021,-0.005,0.027,0.001,-0.029,-0.002,-0.013,-0.023,-0.005
CYP51A1 (UniProt Q16850),0.105,0.024,0.023,-0.036,-0.065,0.447 (active),0,0.089,0.385 (active),0.045
DFFB (UniProt O76075),0.003,-0.016,0.023,0.003,-0.008,0.015,0.049,-0.07,-0.028,-0.021
CIC (UniProt I3L2J0),-0.074,-0.02,-0.002,-0.052,-0.047,0.006,0.02,-0.036,-0.08,0.037
CORO1A (UniProt P31146),-0.018,-0.058,-0.008,-0.069,0.038,0.037,0.089,0.009,-0.028,-0.001
DOCK8 (UniProt Q8NF50),-0.032,-0.011,-0.03,-0.002,0.003,-0.097,0.042,0.029,-0.062,0.02
COG2 (UniProt Q14746),-0.009,-0.03,-0.041,-0.025,0.025,-0.118,0.012,0.009,-0.027,0.02
COX20 isoform 2 (UniProt Q5RI15),0.016,0.186,0.054,0.455 (active),-0.007,-0.144,-0.053,-0.036,0.144,-0.273
CSK (UniProt P41240),-0.022,-0.017,0.259,-0.075,-0.026,0.377,0.098,-0.005,0.41,0
DLG3 isoform 2 (UniProt Q92796),0.008,0.073,-0.01,-0.047,0.125,0,0.097,0.043,0.055,0.065
